High-throughput results (PubChem)
GPR151 ag = activators of human GPR151, primary screen, cell-based, PathHunter beta-arrestin, luminescence | activation, % at 11.2 µM | 650,000 tested, 1% active | PathHunter beta-arrestin GPR151 cells; in the data active means activation above about 4.9%;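 further: 0% = median of compound wells and 100% = cells with positive control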
MITF inh = MITF inhibitors, primary screen, biochemical, AlphaScreen, human; Microphthalmia-associated transcription factor (Homo sapiens), O75030; AlphaScreen MITF homodimerization, bead proximity signal; inhibition, % at 2.6 µM; 650,000 tested, 0.91% active; in the data active means inhibition above about 50%;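 further: 0% = vehicle wells with protein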
FBW7 activator = FBW7 E3 ligase activators, primary screen, biochemical, AlphaScreen, human; AlphaScreen FBW7–phospho-cyclin E peptide binding, activator screen; 650,000 tested, 0.13% active; AID 1259310, 2017; F-box/WD repeat-containing protein 7 (Homo sapiens), Q969H0; normalized activity (activation), % at 26.1 µM; in the data active means normalized activity above about 1.9%;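 further: purified mutant Fbw7 with reduced substrate affinity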
TEAD-YAP inh = TEAD-YAP interaction inhibition, primary screen, TEAD-YAP interaction inhibitor project, luminescence, HEK-TIYL cells | TEAD-Gal4/YAP UAS-luciferase luminescence | inhibition, % at 9.12 µM | 640,000 tested, 1.4% active | AID 1259422, 2018; in the data active means inhibition above about 32%;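 further: 0% = median of test compound wells and 100% = reference inhibitor wells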
* marks the source's active call; other numbers are inactive results. An excerpt weighted towards active compounds, which were near 3.5% of everything screened.

SMILES	GPR151 ag	MITF inh	FBW7 activator	TEAD-YAP inh
COc1cccc(Nc2nc(NC3CCCC3)nc3c2cnn3C)c1	1	-14	0	-4
Cc1nc2c(-c3ccc(Cl)cc3)c(C)nn2c(N)c1-c1ccccc1	-1	20	1	34*
O=C(CSc1nc(-c2ccco2)cc(C(F)(F)F)n1)Nc1cccnc1	1	8	0	48*
CCOC(=O)C1(CCOC)CCN(Cc2[nH]c3c(C)cccc3c2C)CC1	3	4	0	-1
Cc1nc2sc3c(c2c(=O)n1Cc1ccc(C(C)(C)C)cc1)CCCC3	2	9	0	19
CC(=O)Nc1ccc(Nc2nc(Nc3cnccn3)nc3c2ncn3C(C)C)cc1	0	0	0	41*
CCc1cc(N2CCCC2)n2nc3nc(C)cc(C)c3c2n1	0	-1	1	3
COc1ccc(C(=O)C[N+]2=C(N)c3ccccc3C2)cc1OC	-6	-2	0	-43
CCOC(=O)C1C(c2ccc(O)cc2)NC(=S)NC1(O)C(F)(F)F (stereo unspecified)	0	12	0	19
CC(=O)c1ccccc1NC(=O)c1oc2ccccc2c1C	-1	5	0	-3
Cc1nc(-c2ccccn2)cc(N2CCCCC2)n1	0	-5	-1	40*
Cc1cccc(-n2c(C)cc(/C=C3/C(=N)N4C=CSC4=NC3=O)c2C)c1C	-1	-1	0	46*
CCCCCn1c(=O)c(-c2ccccc2)c(O)c2ccccc21	0	1	0	3
CCOc1cc(CN2CCN(Cc3ccc(F)cc3)CC2)ccc1OC	4	34	0	-5
Cc1ccc(N2C(=O)SC(Nc3ccccc3)C2=O)cc1 (stereo unspecified)	1	13	0	-43
COc1ccc(-c2noc(-c3cccc(C)c3)n2)cc1	4	-9	0	-55
Cc1ccc(N/C(N)=N/c2nc(C)cc(N3CCCC3)n2)c(C)c1	1	4	0	34*
CCc1ccc(C(=O)/C=C/Nc2ccccc2O)cc1	-4	2	0	39*
CCC(C)(C)NC(=O)CN(C(=O)CCC(=O)Nc1nccs1)c1ccccc1C	1	-10	0	-10
CN(C1CCN(c2ccc(C(=O)NCc3ccc4c(c3)OCO4)cc2)CC1)C1CCOC1 (stereo unspecified)	1	4	0	3
O=C(NCc1ncc(C(F)(F)F)cc1Cl)c1cn2ccsc2n1	-1	25	2.0*	2
Cc1ccccc1C1C2=C(CCCC2=O)Nc2nc3ccccc3n21 (stereo unspecified)	0	-13	0	-8
O=C1N[C@@H](Cc2ccc(Cl)cc2)C(=O)N2CCN(C(=O)Oc3cccc4ccccc34)C[C@H]12	1	17	0	-3
COc1ccc(C(=O)/C(=C\c2ccco2)N2C=CC=CC2=C(C#N)C#N)cc1	-4	5	0	43*
O=[N+]([O-])c1ccc(N2CCN(c3ccc([N+](=O)[O-])c4cccnc34)CC2)cc1	-1	21	2.3*	1
SMILES	GPR151 ag	MITF inh	FBW7 activator	TEAD-YAP inh
c1cnc(Nc2nc(NCc3nc4ccccc4[nH]3)c3ncn(-c4ccsc4)c3n2)nc1	-1	-18	50*	69*
CN(C)c1ccc(NC2=CC(=O)N(CCc3ccccc3)C2=O)cc1	2	2	0	3
c1cc(Cn2cncn2)cc(Nc2nccc(-c3cncc(N4CCOCC4)c3)n2)c1	0	14	1	92*
O=C(Nc1cccc(F)c1)C1CC12CCN(C(=O)c1ccc(-c3ccco3)cc1)CC2 (stereo unspecified)	0	-20	0	5
CCOC(=O)Nc1nnc(COc2ccc(C)cc2)s1	0	-11	0	-6
O=C(NCc1ccc(F)cc1)c1ccc(N2CC3CC(C2)c2cccc(=O)n2C3)c(NC(=O)c2ccc(F)cc2)c1 (stereo unspecified)	1	3	0	84*
Oc1c(I)cc(Cl)c2cccnc12	0	4	0	-7
O=C(NCc1ccccc1Cl)c1nnc(-c2ccncc2)o1	1	-3	-1	0
